These results are taken from PubChem BioAssay (Tox21).

Inconclusive results are not listed. Active and inactive are the calls of the source. Calls follow the shape of the dose curve; as a rule, active = well fitted activation curve with a large enough effect in the repeat runs; inconclusive = weak or mixed curves; inactive = flat fitted curve, though single readings scatter.
% is scaled to controls: 0 for no effect and ±100 for the full control effect.

The nature of this test: Caspase-3/7 induction in HepG2 cells by small molecules, qHTS assay (AID 1346978). Also: nearly all actives have a fitted effect of over 15% in size. The conditions noted are these: HepG2 caspase-3/7 activation, Caspase-Glo luminescence, 17 h; series mostly up to 92.4 µM; caspase activation: at the top concentration. The source says:
National Center for Advancing Translational Sciences [NCATS] NIH Chemical Genomics Center [NCGC] U.S. Environmental Protection Agency [EPA] National Institutes of Environmental Health Sciences [NIEHS] National Toxicology Program [NTP] Assay overview: Apoptosis is a process of programmed cell death and plays a central role in the development of multicellular organisms. It is a highly regulated process and induces cell death by activating caspases, which are the members of cysteine aspartic acid-specific protease (caspase) family. Caspases involved in apoptosis are classified by their mechanism of action as initiator caspases (caspase-2, -8, -9 and -10) and executioner caspases (caspase-3, -6, and -7). Inhibition of apoptosis results in number of cancers, autoimmune diseases, inflammatory diseases and viral infection. To identify small molecule compounds that induce apoptosis, a homogeneous, luminescent Caspase-Glo 3/7 assay was used. Wild type HepG2 cells were used to screen Tox21 libraries for identifying caspase-3/7 activity inducers.
Assay Protocol Summary: HepG2 cells were dispensed at 2,000 per well in 5uL of culture medium into white solid bottom 1536-well plates (Corning Life Sciences, Corning, NY) using a Multidrop Combi (Thermo Scientific, Waltham, MA) dispenser. The assay plates were incubated at 37 C and 5% CO2 for 5hr, and then 23nL of compounds dissolved in DMSO and positive control were transferred using a Pintool station (Wako, San Diego, CA). The assay plates were incubated at 37C and 5% CO2 for 17hr. For caspase-3/7 activity read, 4uL of Caspase-Glo 3/7 reagent (Promega Corporation, Madison, WI) was added to each well of the assay plates using Flying Reagent Dispenser (FRD, Aurora Discovery, San Diego, CA) and incubated the assay plates at room temperature for 30min. The luminescence signal was quantified using a ViewLux plate reader (Perkin Elmer, Shelton, CT).
With `COc1ccc(CN2CCNCC2)c(OC)c1OC`, the “caspase activation” value is -0.886% [at 42.5 µM] (inactive). Regarding `CC(O)CCl` (stereo not given), the “caspase activation” value was 1.79% (inactive). On the same count and under the same terms, next, `C(COCC1CO1)OCC1CO1` (stereo not given): 0.809% (inactive); `CC1N=C(N)OC1c1ccccc1` (stereo not given): -0.0301% (inactive); `C#CC(C)(C)O`: 0.872% (inactive). Same read-out and setting: the figure for `CCCC[N+](=O)[O-]` is 0.176% (inactive); for `CCCOc1nn(C(=O)NS(=O)(=O)c2ccccc2C(=O)OC)c(=O)n1C` it is -0.336% (inactive). Consider `NNCc1ccccc1`, for which the “caspase activation” value was -2.97% (inactive). On to `Cc1ccc(Cl)c(O)c1`, for which the “caspase activation” value was 0.489% [at 42.5 µM] (inactive).

With `CCNc1nc(NCC)nc(SC)n1`, the “caspase activation” value was 0.108% (inactive). For the molecule `C=C(Cl)CSC(=S)N(CC)CC`, the “caspase activation” value was 0.461% (inactive). Still for that read-out and setting: next, `C[C@H](N)C(=O)c1ccccc1`: -0.448% (inactive).

In the case of `O=c1[nH]c2ccccc2o1`, the “caspase activation” value is -0.071% (inactive). On the same count and under the same terms, next, `c1cncc([C@@H]2CCCCN2)c1`: 1.24% (inactive); `N#CN`: -0.0288% [at 240 µM] (inactive); `NNC(N)=O`: 2.96% (inactive). As to `CCc1cc(OC)c(C[C@H](C)N)cc1OC`, the “caspase activation” value was 2.7% (inactive). On the same count and under the same terms, next, `CCCCS(=O)(=O)Cl`: 0.105% (inactive). As to `COc1ccc(C=O)cc1O`, the “caspase activation” value was -1.2% (inactive). As to `O=C(O)CBr`, the “caspase activation” value is 0.787% (inactive). On the same count and under the same terms, the figure for `C[C@H](CN1CCOCC1)C(C(=O)N1CCCC1)(c1ccccc1)c1ccccc1` is 1.79% (inactive); for `CCN(CCO)CCO` it is 0.268% (inactive); for `CCN(CCO)CCn1c(Cc2ccccc2)nc2c1c(=O)n(C)c(=O)n2C` it is -1.57% [at 42.5 µM] (inactive). On to `CC(=O)CN(CC(C)=O)N=O`, for which the “caspase activation” value is -1.02% (inactive). In the case of `CCCCCCCC(=O)Cl`, the “caspase activation” value is 0.369% (inactive). For `C[C@]12C=CC(=O)C=C1CC[C@@H]1[C@@H]2CC[C@@]2(C)[C@H]1CC[C@]2(C)O`, the “caspase activation” value was 2.83% [at 42.5 µM] (inactive). In the case of `ClC1=C(Cl)C2(Cl)C(CBr)CC1(Cl)C2(Cl)Cl` (stereo not given), the call was inactive. Turning to `C=C1CC[C@@]2(O)[C@H]3Cc4ccc(O)c5c4[C@@]2(CCN3CC2CC2)[C@H]1O5`, the “caspase activation” value is -0.718% [at 42.5 µM] (inactive). As to `OCC(Cl)CCl` (stereo not given), the “caspase activation” value was 0.329% (inactive). Turning to `O=C(O)c1c(Cl)ccc2cc(Cl)cnc12`, the “caspase activation” value was -0.548% (inactive).

Consider `CCN1CCCC1CNC(=O)C(O)(c1ccccc1)c1ccccc1` (stereo not given), for which the “caspase activation” value was -0.584% [at 42.5 µM] (inactive).

For `[P]#[In]`, the “caspase activation” value was 0.587% (inactive). Regarding `CCOC(=O)Nc1cccc(OC(=O)Nc2ccccc2)c1`, the “caspase activation” value is -14.2% (inactive). With `BrCC1CO1` (stereo not given), the “caspase activation” value was -1.03% (inactive).

Regarding `CCN[C@@H](C)Cc1ccccc1`, the “caspase activation” value is -0.864% (inactive). Still for that read-out and setting: next, `O=C(NC(O)C(Cl)(Cl)Cl)NC(O)C(Cl)(Cl)Cl` (stereo not given): -0.252% [at 42.5 µM] (inactive).

As to `COP(=O)(O)OC`, the “caspase activation” value is -0.854% (inactive). On to `CC(C)(C)NC[C@H](O)c1ccc(O)cc1Cl`, for which the “caspase activation” value is 0.284% [at 42.5 µM] (inactive).

Consider `N#CC(Br)(Br)C(N)=O`, for which the “caspase activation” value is -2.39% (inactive).

In the case of `O=C(O)C(F)(F)C(F)(F)C(F)(F)C(F)(F)C(F)(F)C(F)(F)F`, the “caspase activation” value is 0.133% (inactive).
